Laboratory results: PubChem BioAssay
Active and inactive are the calls of the source.

Key:
[1] = E. coli DRC41 culture turbidity changes, primary screen, E. coli filamentation inducer project, strain DRC41, OD650, 48 h (AID 1152);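 note: E. coli MC1000 strain DRC41 lacking acrAB efflux pump and sulA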; details: E. coli DRC41 (acrAB sulA), higher = more signal, called active from +8 up or from −8 down
[2] = small-molecule binders of probe aLefty1, primary screen, biochemical, small-molecule microarray, 635/667 nm fluorescence (AID 1153); details: higher = more signal;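 note: score merges spot fluorescence with signal-to-noise ratio from the scanned slide images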
[3] = PSAC antagonists in infected red cells, primary screen, cell-based, P. falciparum Indochina, OD700, 1 h (AID 1154); details: P. falciparum Indochina infected RBC osmotic lysis, higher = more signal, called active from +8 up or from −8 down
[4] = PSAC antagonists in infected red cells, primary screen, cell-based, P. falciparum Indochina, OD700, 2 h (AID 1155);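 note: lysis reports solute entry through the parasite surface anion channel PSAC; channel blockers reduce lysis of infected cells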; details: P. falciparum Indochina infected erythrocytes, osmotic lysis OD700; higher = more signal, called active from +8 up or from −8 down
[5] = osmotic lysis modulators in infected erythrocytes, primary screen, PSAC antagonist project, cell-based, P. falciparum Indochina, OD700, 3 h (AID 1156); details: higher = more signal, called active from +8 up or from −8 down
[6] = PSAC antagonists in infected red cells, primary screen, cell-based, P. falciparum Indochina, OD700, 18 h (AID 1157); details: P. falciparum Indochina infected erythrocytes, osmotic lysis OD700, 18 h; higher = more signal, called active from +8 up or from −8 down
[7] = modulators of S6 phosphorylation in cells, primary screen, cell-based, A549, cytoblot, luminescence, serum-stimulated (AID 1158); details: A549 phospho-S6 cytoblot, 5 h, higher = more signal;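 note: serum-stimulated A549 lung adenocarcinoma cells; signal is phosphorylated S6 detected by cytoblot immunostaining with HRP secondary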
[8] = biological target: NADPH oxidase 2 (Homo sapiens) (UniProt P04839); experiment: NOX2-dependent H2O2 signal modulators, primary screen, NOX inhibitor project, cell-based, HEK293-NOX2, PMA-stimulated, Amplex Red fluorescence (AID 1159); details: 45 min, higher = more signal, called active from +8 up or from −8 down; note: test concentration not given here
[9] = biological target: NADPH oxidase 4 (Homo sapiens) (UniProt Q9NPH5); experiment: NOX4-dependent H2O2 signal modulators, primary screen, NOX inhibitor project, cell-based, HEK293-NOX4, tetracycline-induced, Amplex Red fluorescence (AID 1160); details: 45 min, higher = more signal, called active from +8 up or from −8 down
[10] = biological target: NADPH oxidase 5 (Homo sapiens) (UniProt Q96PH1); experiment: NOX5-dependent H2O2 signal modulators, primary screen, NOX inhibitor project, cell-based, HEK293-NOX5, Amplex Red fluorescence (AID 1161); details: HEK293-NOX5, ionomycin, 45 min, higher = more signal
NADPH oxidase 5 (Homo sapiens), sequence (Q96PH1 whole entry, looked up): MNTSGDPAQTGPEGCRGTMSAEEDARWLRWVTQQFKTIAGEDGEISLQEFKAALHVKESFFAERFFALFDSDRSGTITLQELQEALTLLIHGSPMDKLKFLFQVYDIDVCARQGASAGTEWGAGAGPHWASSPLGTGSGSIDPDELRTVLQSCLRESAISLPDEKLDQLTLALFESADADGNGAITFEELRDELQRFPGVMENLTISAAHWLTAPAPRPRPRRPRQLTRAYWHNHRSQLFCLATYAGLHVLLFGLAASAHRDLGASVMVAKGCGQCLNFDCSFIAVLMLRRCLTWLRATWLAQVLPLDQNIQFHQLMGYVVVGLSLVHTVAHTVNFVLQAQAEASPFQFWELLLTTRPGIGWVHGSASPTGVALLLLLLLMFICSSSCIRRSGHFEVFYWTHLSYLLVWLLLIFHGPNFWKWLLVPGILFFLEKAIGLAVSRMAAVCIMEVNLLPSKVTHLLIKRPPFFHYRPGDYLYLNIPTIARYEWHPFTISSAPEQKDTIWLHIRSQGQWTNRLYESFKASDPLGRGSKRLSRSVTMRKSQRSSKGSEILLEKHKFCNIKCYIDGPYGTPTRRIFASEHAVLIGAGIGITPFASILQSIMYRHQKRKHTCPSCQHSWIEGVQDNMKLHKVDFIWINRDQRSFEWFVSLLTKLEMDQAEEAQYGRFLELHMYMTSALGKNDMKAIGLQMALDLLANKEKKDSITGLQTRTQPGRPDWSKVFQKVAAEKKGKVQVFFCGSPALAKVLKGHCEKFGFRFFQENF

NADPH oxidase 4 (Homo sapiens), sequence (Q9NPH5 whole entry, looked up): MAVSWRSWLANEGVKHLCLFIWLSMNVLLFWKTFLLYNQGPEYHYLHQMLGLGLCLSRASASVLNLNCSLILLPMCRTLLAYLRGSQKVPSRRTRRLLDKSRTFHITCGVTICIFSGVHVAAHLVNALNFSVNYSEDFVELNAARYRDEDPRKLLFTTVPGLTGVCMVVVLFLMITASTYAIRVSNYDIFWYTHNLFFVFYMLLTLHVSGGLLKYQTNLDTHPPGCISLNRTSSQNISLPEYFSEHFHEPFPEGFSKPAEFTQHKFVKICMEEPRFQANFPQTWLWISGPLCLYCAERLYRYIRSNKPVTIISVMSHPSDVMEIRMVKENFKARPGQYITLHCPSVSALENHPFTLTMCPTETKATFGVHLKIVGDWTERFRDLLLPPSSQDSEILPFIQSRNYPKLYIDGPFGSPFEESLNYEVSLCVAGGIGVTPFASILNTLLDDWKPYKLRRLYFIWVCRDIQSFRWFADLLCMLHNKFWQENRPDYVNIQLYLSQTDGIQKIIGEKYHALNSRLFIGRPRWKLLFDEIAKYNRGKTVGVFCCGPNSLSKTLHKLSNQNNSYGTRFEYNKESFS
NADPH oxidase 2 (Homo sapiens), sequence (P04839 whole entry, looked up): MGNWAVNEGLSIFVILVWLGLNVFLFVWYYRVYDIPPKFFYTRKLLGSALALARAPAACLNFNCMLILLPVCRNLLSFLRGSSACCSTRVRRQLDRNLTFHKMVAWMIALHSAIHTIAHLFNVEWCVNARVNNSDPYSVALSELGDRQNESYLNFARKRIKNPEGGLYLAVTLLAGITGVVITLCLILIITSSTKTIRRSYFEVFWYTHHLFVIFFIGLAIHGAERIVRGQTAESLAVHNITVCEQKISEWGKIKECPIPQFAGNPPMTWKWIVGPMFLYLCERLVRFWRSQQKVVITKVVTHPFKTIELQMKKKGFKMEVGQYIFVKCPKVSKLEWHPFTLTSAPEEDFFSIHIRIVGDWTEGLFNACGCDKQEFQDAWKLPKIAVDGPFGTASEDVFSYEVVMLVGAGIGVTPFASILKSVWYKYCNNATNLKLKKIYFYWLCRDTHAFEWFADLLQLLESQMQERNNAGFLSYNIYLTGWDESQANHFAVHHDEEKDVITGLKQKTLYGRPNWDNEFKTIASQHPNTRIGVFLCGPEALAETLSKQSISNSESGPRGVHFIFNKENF

## C=CCNC(=O)[C@@H]1[C@H]2C(=O)O[C@H](c3ccccc3)[C@H](c3ccccc3)N2[C@H](c2ccccc2OCCO)[C@@]12C(=O)N(C(=O)OCCOC)c1ccc(C#CC3(O)CCCCCC3)cc12
[1]
  z-score: 0.592 (inactive)
[2]
  composite z-score: 0.038
[3]
  z-score: 1.95 (inactive)
[4]
  z-score: 2.02 (inactive)
[5]
  z-score: 0.167 (inactive)
[6]
  z-score: 0.996 (inactive)
[7]
  z-score: 0.152
[8]
  z-score: 1.09 (inactive)
[9]
  z-score: 0.906 (inactive)
[10]
  z-score: 0.337

## CN1C(=O)C2C=CC(C(O)c3cccn3C)N(Nc3ccc([N+](=O)[O-])cc3[N+](=O)[O-])C2C1=O (stereo not given)
[1]
  z-score: -0.824 (inactive)
[2]
  composite z-score: 0.551
[3]
  z-score: 0.627 (inactive)
[4]
  z-score: 1.31 (inactive)
[5]
  z-score: -0.0499 (inactive)
[6]
  z-score: 1.17 (inactive)
[7]
  z-score: -1.11
[8]
  z-score: -0.797 (inactive)
[9]
  z-score: -1.5 (inactive)
[10]
  z-score: -1.27

## CCOC(=O)C[C@H]1[C@H](OC(=O)c2cc3ccccc3oc2=O)[C@@H](NC(=O)c2ccc3ccccc3n2)c2cc(OCCCO)ccc2N1C(=O)Cc1ccc(OC)cc1
[1]
  z-score: 0.116 (inactive)
[2]
  composite z-score: 0.0774
[3]
  z-score: 8.66 (active)
[4]
  z-score: 1.33 (inactive)
[5]
  z-score: 0.635 (inactive)
[6]
  z-score: 0.745 (inactive)
[7]
  z-score: -0.0026
[8]
  z-score: 1.01 (inactive)
[9]
  z-score: 1 (inactive)
[10]
  z-score: 1.53

## Cc1ccc(S[C@]2(C(=O)NC(C)C)CC(=O)N(Cc3cc(C(F)(F)F)cc(C(F)(F)F)c3)[C@@H]2c2ccc(CO)cc2)cc1
[1]
  z-score: -0.16 (inactive)
[2]
  composite z-score: -0.0252
[3]
  z-score: 2.96 (inactive)
[4]
  z-score: 0.812 (inactive)
[5]
  z-score: 0.497 (inactive)
[6]
  z-score: 0.672 (inactive)
[7]
  z-score: -0.768
[8]
  z-score: -0.00496 (inactive)
[9]
  z-score: -0.242 (inactive)
[10]
  z-score: 0.128

## C=C(COC)/C(=C/C[C@H](OC(=O)c1ccncc1)c1ccccc1OCCO)c1cc(C(=O)OC)ccc1OC
[1]
  z-score: -0.604 (inactive)
[2]
  composite z-score: 0.307
[3]
  z-score: 14 (active)
[4]
  z-score: 2.43 (inactive)
[5]
  z-score: 2.72 (inactive)
[6]
  z-score: 0.773 (inactive)
[7]
  z-score: 0.0976
[8]
  z-score: -1.21 (inactive)
[9]
  z-score: 0.0788 (inactive)
[10]
  z-score: -1.62

## O=C(Cc1ccccc1)[C@H]1C2C=CCCC(c3ccccc3)=C2CN1Cc1ccccc1 (stereo not given in full)
[1]
  z-score: 2.46 (inactive)
[2]
  composite z-score: -0.151
[3]
  z-score: 0.567 (inactive)
[4]
  z-score: 0.186 (inactive)
[5]
  z-score: 0.879 (inactive)
[6]
  z-score: 0.06 (inactive)
[7]
  z-score: -0.0984
[8]
  z-score: -0.534 (inactive)
[9]
  z-score: 0.773 (inactive)
[10]
  z-score: 1.13

## C=CC[C@@H](OC(=O)Nc1ccc(OC)cc1)c1ccc(O)c(F)c1
[1]
  z-score: 0.111 (inactive)
[2]
  composite z-score: 0.109
[3]
  z-score: 2.93 (inactive)
[4]
  z-score: -0.0384 (inactive)
[5]
  z-score: -1.12 (inactive)
[6]
  z-score: -0.113 (inactive)
[7]
  z-score: -0.386
[8]
  z-score: -6 (inactive)
[9]
  z-score: -2.91 (inactive)
[10]
  z-score: -3.48

## CCCN1C(=O)[C@]2(Cc3ccccc31)N=C(c1ccc(OCCCO)cc1)O[C@@H]2c1ccccc1
[1]
  z-score: -0.753 (inactive)
[2]
  composite z-score: 0.643
[3]
  z-score: 30.9 (active)
[4]
  z-score: 25.5 (active)
[5]
  z-score: 3.13 (inactive)
[6]
  z-score: 2.19 (inactive)
[7]
  z-score: 0.117
[8]
  z-score: -3 (inactive)
[9]
  z-score: -0.843 (inactive)
[10]
  z-score: -1.8

## Cc1ccccc1C(O)C1C=CC2C(=O)NC(=O)C2N1Nc1ccccn1 (stereo not given)
[1]
  z-score: -0.908 (inactive)
[2]
  composite z-score: -0.229
[3]
  z-score: 0.408 (inactive)
[4]
  z-score: 0.608 (inactive)
[5]
  z-score: -0.0205 (inactive)
[6]
  z-score: 0.68 (inactive)
[7]
  z-score: -1.01
[8]
  z-score: -0.444 (inactive)
[9]
  z-score: -2.62 (inactive)
[10]
  z-score: -1.27

## COCCCNC(=O)[C@@]1(CCC(=O)OC(C)(C)C)N=C(c2ccc(OCCCO)cc2)O[C@H]1c1ccccc1N=[N+]=[N-]
[1]
  z-score: 1.15 (inactive)
[2]
  composite z-score: 0.286
[3]
  z-score: 30.4 (active)
[4]
  z-score: 29.3 (active)
[5]
  z-score: 2.54 (inactive)
[6]
  z-score: 2.43 (inactive)
[7]
  z-score: -0.226
[8]
  z-score: -1.35 (inactive)
[9]
  z-score: 0.197 (inactive)
[10]
  z-score: -2.03

## CCCC=C(CCC)[C@@H](NC(=O)C(C)(C)C)c1ccc(C(=O)OC)cc1
[1]
  z-score: -1.31 (inactive)
[2]
  composite z-score: 0.666
[3]
  z-score: 0.494 (inactive)
[4]
  z-score: 0.889 (inactive)
[5]
  z-score: -1.28 (inactive)
[6]
  z-score: 1.21 (inactive)
[7]
  z-score: 0.0791
[8]
  z-score: -0.129 (inactive)
[9]
  z-score: 0.624 (inactive)
[10]
  z-score: 2.5

## COc1cc2c(cc1O)C(c1cccs1)N(Cc1cc3c(cc1Br)OCO3)CC2 (stereo not given)
[1]
  z-score: -1.8 (inactive)
[2]
  composite z-score: -0.566
[3]
  z-score: 10.2 (active)
[4]
  z-score: 2.26 (inactive)
[5]
  z-score: -1.06 (inactive)
[6]
  z-score: 1.41 (inactive)
[7]
  z-score: 0.0127
[8]
  z-score: -4.19 (inactive)
[9]
  z-score: -2.38 (inactive)
[10]
  z-score: -2.26

## C=CC[C@H](OC(=O)Nc1ccc(SC)cc1)c1ccc(O)c2ccccc12
[1]
  z-score: -1.2 (inactive)
[2]
  composite z-score: 0.27
[3]
  z-score: 29.5 (active)
[4]
  z-score: 16.8 (active)
[5]
  z-score: 2.22 (inactive)
[6]
  z-score: 1.63 (inactive)
[7]
  z-score: 0.76
[8]
  z-score: -5.83 (inactive)
[9]
  z-score: -1.41 (inactive)
[10]
  z-score: -0.0589
